Consider 43 compounds from article PMC4336329 (PLoS ONE, 2015).

Structures are written as SMILES. Hit rate of the full screen: of about 310,000 compounds, about 14,000 (4.5%) showed an effect of 50% or more. The effect is printed as a negative number. The sample holds strong results, similar compounds and a random draw of the others, so the mix is not that of the screen.
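Note: peak tail current of the secondary pulse compared with the same well before compound.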

human ether-à-go-go-related gene (hERG) potassium channel, sequence (Q12809 whole entry, looked up): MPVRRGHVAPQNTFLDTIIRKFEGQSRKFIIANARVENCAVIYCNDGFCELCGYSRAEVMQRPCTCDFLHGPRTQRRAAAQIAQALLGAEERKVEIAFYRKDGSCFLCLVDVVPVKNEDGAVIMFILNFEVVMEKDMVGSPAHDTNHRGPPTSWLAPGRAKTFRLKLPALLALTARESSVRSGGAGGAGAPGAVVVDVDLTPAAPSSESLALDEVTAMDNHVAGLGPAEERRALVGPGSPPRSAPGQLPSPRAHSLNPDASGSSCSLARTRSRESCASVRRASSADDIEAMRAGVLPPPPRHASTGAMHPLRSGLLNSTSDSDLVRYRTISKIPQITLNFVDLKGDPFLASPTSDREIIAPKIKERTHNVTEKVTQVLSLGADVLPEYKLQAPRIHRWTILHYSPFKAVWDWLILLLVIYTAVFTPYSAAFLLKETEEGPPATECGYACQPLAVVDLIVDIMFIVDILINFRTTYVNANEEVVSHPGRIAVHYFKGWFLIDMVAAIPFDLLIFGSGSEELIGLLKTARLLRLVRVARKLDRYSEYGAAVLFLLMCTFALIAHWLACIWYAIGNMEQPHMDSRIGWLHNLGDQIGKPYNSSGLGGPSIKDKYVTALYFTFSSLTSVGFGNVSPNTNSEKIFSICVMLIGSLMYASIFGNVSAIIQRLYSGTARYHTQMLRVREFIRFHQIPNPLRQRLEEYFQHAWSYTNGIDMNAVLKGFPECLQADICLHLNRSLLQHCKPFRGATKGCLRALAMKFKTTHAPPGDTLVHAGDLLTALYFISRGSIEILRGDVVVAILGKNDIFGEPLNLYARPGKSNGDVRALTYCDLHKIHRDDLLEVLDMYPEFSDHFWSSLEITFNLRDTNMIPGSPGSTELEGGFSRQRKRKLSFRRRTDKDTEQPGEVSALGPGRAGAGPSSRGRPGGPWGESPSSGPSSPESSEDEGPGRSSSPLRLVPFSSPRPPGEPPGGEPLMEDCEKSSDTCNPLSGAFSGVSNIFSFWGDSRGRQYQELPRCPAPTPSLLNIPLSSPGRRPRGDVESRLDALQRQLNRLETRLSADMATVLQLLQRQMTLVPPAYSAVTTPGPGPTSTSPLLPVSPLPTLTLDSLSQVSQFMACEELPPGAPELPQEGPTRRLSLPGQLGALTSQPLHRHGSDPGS

This assay addresses human ether-à-go-go-related gene (hERG) potassium channel (human, UniProt Q12809). In words: primary screen, population patch clamp on CHO cells stably expressing hERG; higher = less effect of the substance.
`C[C@]12C[C@H](O)[C@@H]3c4ccc(O)cc4CCC3[C@@H]1CCC2=O` (stereo partly shown): the “hERG current change (%, negative = inhibition) at 10uM” value is listed as 9.39%. Under `CN(C)S(=O)(=O)Nc1ccccn1` stands 16.5%. Regarding `COc1ccc(C2CC(c3cccs3)=NN2C(=O)CSC2=NCCS2)cc1` (stereo not shown), the “hERG current change (%, negative = inhibition) at 10uM” value came out at -11%. Under `Cc1c(C)c2ccc(OC(C)C(=O)NC3CCN(Cc4ccccc4)CC3)cc2oc1=O` (stereo not shown) stands -54.2%; under `Cc1ccc(C(=O)C[n+]2ccc3ccccc3c2)cc1.[Br-]`, -33.6%; under `Cc1ccc(C(=O)N/C(=C/c2ccc(-c3cc(C(F)(F)F)ccc3Cl)o2)C(=O)NCc2cccnc2)cc1`, -1.72%.

As to `CCNC(=O)C1CC(=O)N(c2ccc(Br)cc2)C1` (stereo not shown), the “hERG current change (%, negative = inhibition) at 10uM” value is on record as 2.64%. Under `CCN(CCNC(=O)C1CCN(S(=O)(=O)c2c(C)noc2C)CC1)c1ccccc1` stands -1.06%; under `CCc1ccc(S(=O)(=O)NCc2cn3ccccc3n2)s1`, -11%; under `Cc1cc2c(cc1S(=O)(=O)NCc1ccc(Cl)cc1)OCC(=O)N2`, -57.9%. The same measure for `O=C(NCc1ccccc1)c1onc(CSc2ccc(F)cc2)c1C(=O)NCc1ccccc1`: 1.49%; for `Cc1cc(C)nc(SCCn2c(N3CCCCC3)nc3c2c(=O)n(C)c(=O)n3C)n1`: -4.05%; for `CC(=O)c1ccc(OCC(O)CN2CCC(C)CC2)cc1.Cl` (stereo not shown): -31.6%. `Cc1ccccc1-c1ccc(/C=C2/SC(N3CCOCC3)=NC2=O)o1`: the “hERG current change (%, negative = inhibition) at 10uM” value stood at -15.9%.

As for `CC(C)Cc1nc(S(=O)(=O)c2ccc(Cl)cc2)c(N2CCOCC2)o1`, the “hERG current change (%, negative = inhibition) at 10uM” value is -6.14%. `O=c1/c(=C/c2ccco2)sc2nc(-c3ccccc3Br)nn12`: the “hERG current change (%, negative = inhibition) at 10uM” value was 12.7%.

`N#Cc1ccccc1Cn1c(-c2cscn2)nc2ccccc21`: the “hERG current change (%, negative = inhibition) at 10uM” value is reported as -7.78%. The same measure for `O=C(Nc1cc(Cl)ccc1Oc1ccccc1)c1ccc(F)cc1`: -14.1%; for `CC1CCN(c2nc3ccc(C(=O)NCCCN4CCCCC4C)cc3s2)CC1` (stereo not shown): -59%. Under `CN1C[C@H](C(=O)N[C@]2(C)O[C@@]3(O)[C@@H]4CCCN4C(=O)[C@H](Cc4ccccc4)N3C2=O)CC2c3cccc4[nH]cc(c34)C[C@H]21.O=C(O)C(O)C(O)C(=O)O` (stereo partly shown) stands 2.03%.

Take `O=C(CNC(=O)c1ccccc1)Oc1cccc(Cl)c1`: the “hERG current change (%, negative = inhibition) at 10uM” value was 17.8%. Under `CC1CCCN(CCCNC(=O)c2cn(C)c3ccc(S(=O)(=O)N(C)C4CCCCC4)cc3c2=O)C1` (stereo not shown) stands -71.4%; under `O=C(c1ccccc1)N1CCN(C(=O)c2ccc([N+](=O)[O-])cc2)CC1`, -53.9%; under `N#Cc1ccc(Cn2c(-c3ccc(F)cc3)noc2=O)cc1`, -17.8%. For `CC(C)(C)c1ccc(OCC(O)CN2CCOCC2)cc1` (stereo not shown), the “hERG current change (%, negative = inhibition) at 10uM” value is recorded as -3.19%. The same measure for `O=C(c1ccco1)N1CCN(c2nc3ccccc3c(=O)n2-c2ccccc2)CC1`: -54.9%; for `COCCn1c(-c2ccccc2F)n[nH]c1=S`: 21.5%; for `COCCNC(=O)Cn1cc(/C=C2\C(=O)NC(=O)N(c3ccccc3F)C2=O)c2ccccc21`: 17%. Under `CCCCOP(=O)(OCCCC)/C(C#N)=C(/C)O` stands 13.1%; under `CCOC(=O)c1oc2ccccc2c1COC(=O)CNC(=O)c1cccc(C)c1`, 3.66%.

`CC1(C)CNc2cc([N+](=O)[O-])ccc2S1`: the “hERG current change (%, negative = inhibition) at 10uM” value is 6.88%. Consider `CN(CC(=O)NCC(=O)Nc1ccc(F)cc1)C1CCS(=O)(=O)C1` (stereo not shown), for which the “hERG current change (%, negative = inhibition) at 10uM” value is 13.3%. The same measure for `C[C@@H](C(=O)O)[C@H]1C[C@]1(C)[C@H](NC(=O)OCc1ccccc1)c1ccccc1`: 4.41%.

`CN(CC(CC(=O)Nc1nncs1)c1ccccc1)S(=O)(=O)c1ccc(Br)cc1` (stereo not shown): the “hERG current change (%, negative = inhibition) at 10uM” value is on record as -55.4%.

Take `Cc1ccc(S(=O)(=O)Nc2ccccc2C(=O)Nc2nc(-c3ccc(F)cc3)cs2)cc1`: the “hERG current change (%, negative = inhibition) at 10uM” value is reported as 9.22%. As for `Cc1nc2ccc(Cl)cc2c(-c2ccccc2)c1C(=O)N(C)C.Cl`, the “hERG current change (%, negative = inhibition) at 10uM” value worked out at -5.56%. Consider `CN1CCC(=O)N([C@H](CN=[N+]=[N-])Cc2ccccc2)CC1`, for which the “hERG current change (%, negative = inhibition) at 10uM” value is recorded as 17.9%. Under `c1ccc2c(c1)nc(N1CCOCC1)c1ccccc12` stands 11.2%; under `COc1cccc(C(=O)Nc2cc(-c3cn4cccnc4n3)ccc2C)c1`, -12%; under `CCc1ccc(NC(=O)C2CCC(CNC(=O)[C@@H]3Cc4ccccc4CN3)CC2)cc1` (stereo partly shown), 4.23%.

For the compound `Cc1ccc(NC(=O)c2ccc(Cl)cc2[N+](=O)[O-])nc1`, the “hERG current change (%, negative = inhibition) at 10uM” value came to 6.4%. As for `CC(C)(C)OC(=O)N1CCCN(C(=O)Nc2ccc(OC(F)(F)F)cc2)CC1`, the “hERG current change (%, negative = inhibition) at 10uM” value is given as -22.6%. The same measure for `O=C(Nc1ccc(Cl)cn1)C1CCN(c2ncnc3c2nc2n3CCCCC2)CC1`: -38.8%.
